The values that follow come from PubChem BioAssay (NCATS).

“And” between values parts separate entries of the source, which are not always exact repeats. Equal entries are not always repeated. Inconclusive results are not listed. The source made the active and inactive calls. The call rests on the fitted dose curve; in most records, active means well fitted inhibition curve with a large enough effect; inconclusive means small, poorly fitted or top-dose-only effect; inactive means flat fitted curve, though single readings scatter.
Potency means the concentration at half of the fitted maximal effect.

This test deals with Zika virus NS2B-NS3 protease (linked construct). Description: Confirmatory screen NINDS AMC qHTS for Zika virus inhibitors (AID 1347152). Further: nearly all actives have a fitted effect of over 70% in size.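 On activity change, negative = inhibition: AMC fluorescence gain from cleaved Bz-Nle-KRR-AMC substrate over 15 min; top concentration of the series differs between compounds; 0% = no-inhibitor control and -100% = no-enzyme control.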 Particulars: Purified linked NS2B-NS3, AMC substrate fluorescence; series mostly up to 56.6 µM; activity change, negative = inhibition: at the top concentration. From the text: Assay Submitters (PI): Avindra Nath, Ph.D., National Institute of Neurological Disorders and Stroke (NINDS), Bethesda, MD Radhakrishnan Padmanabhan, Ph.D., Georgetown University (GU), Washington D.C. Zika Virus causes congenital defects, including microcephaly and is associated with Guillain-Barre syndrome, eningoencephalitis and myelitis in infected adult. […] Using a target-based approach, we hope to establish a screening paradigm to uncover novel, cell-active NS2B-NS3 protease (Zika Virus) specific inhibitors from NCATS' collection of small molecules using qHTS. […] Four assay panel was created to identify potential Zika Virus inhibitors. Namely, (1) GU unlinked NS2B-NS3 AMC tagged protease qHTS, (2) GU unlinked NS2B-NS3 Rhodamine tagged protease qHTS, (3) NINDS linked NS2B-NS3 AMC tagged protease qHTS, (4) NINDS linked NS2B-NS3 Rhodamine tagged protease qHTS. Active compounds were re-acquired and re-screened to confirm inhibition. Inhibitors were further screened against various confirmatory and counterscreens in dose response format. Early Translation Branch (ETB) National Center for Advancing Translational Sciences (NCATS), Rockville, MD National Institute of Health (NIH), Bethesda, Maryland
Materials: For the linked assay, Nath lab (NINDS) provided the purified linked NS2B-NS3 protease which is consists of hydrophilic domain of NS2B linked to the NS3 protease domain by a flexible (-[…]-) linker. Control compound aprotinin is obtained from Thermo Scientific (#78432; Waltham, Massachusetts). NS2B-NS3 AMC substrate (Bz-Nle-Lys-Arg-Arg-AMC; Nle-KRR-AMC) purchased from Bachem (#I-1995; Torrance, CA). Ac-VKTGKR-AMC purchased from Genscript or Bachem, Ac-FAAGKR-AMC purchased from Genscript, Ac-GLVKRR-AMC purchased from Genscript, Ac-LKKR-AMC purchased from Genscript. NINDS AMC linked NS2B-NS3 protease qHTS protocol: Briefly, 3 microL of Zika virus linked NS2B-NS3 protease (1 nM for linked final concentration), in assay buffer (10 mM Tris-HCl pH 8.0 with 0.01% Tween 20) was dispensed into a 1,536-well solid-bottom black plate (Greiner Bio One, Monroe, NC). Twenty-three nL of compounds (final concentration range 7.28 nM to 114 microM) or control Aprotinin (final concentration range 3.47 nM to 114 microM) were transferred via Wako Pin-tool (Wako Automation, Richmond, VA). Samples were incubated (room temperature, protected from light) for 15 minutes followed by a 1 microL AMC substrate addition of (final concentration of 10 microM; Km = 18.3 µM). Plates were then read immediately on a ViewLux High-throughput CCD imager (PerkinElmer, Waltham, MA) equipped with standard UV fluorescence optics (340(30) nm excitation, 450(20) nm emission) then incubated (room temperature, protected from light) for 15 minutes (~20% conversion). The change in fluorescence intensity over the 15-minute reaction period was normalized against no-inhibitor and no-enzyme controls and the resulting percent inhibition data were fitted to a 4-parameter Hill equation. Aprotinin was used as the intraplate control.
With `COc1ccc(-c2ccc3c(N4CCOCC4)nc(N4C[C@@H](C)O[C@@H](C)C4)nc3n2)cc1CO`, the Potency is 27.1 µM (active).
The same measure, in the same setting: then `CCCc1nc2c(C)cc(-c3nc4ccccc4n3C)cc2n1Cc1ccc(-c2ccccc2C(=O)O)cc1`, with 21.5 µM (active).
Turning to `Cc1[nH]c(=O)c(C#N)cc1-c1ccc2nccn2c1`, the “activity change, negative = inhibition” value is 3.98% (inactive).
As to `CCn1cc(C(=O)O)c(=O)c2cc(F)c(N3CCNC(C)C3)c(F)c21` (configuration not stated), the Potency was 24.1 µM (active) and 27.1 µM (active).
Turning to `CCN(CC)CCCC(C)Nc1ccnc2cc(Cl)ccc12` (configuration not stated), the “activity change, negative = inhibition” value was 5.36% (inactive).
For `CCCCNc1cc(C(=O)O)cc(S(N)(=O)=O)c1Oc1ccccc1`, the Potency was 27.1 µM (active).
Still for that read-out and setting: then `CC(C)c1onc(-c2c(Cl)cccc2Cl)c1COc1ccc(/C=C/c2cccc(C(=O)O)c2)c(Cl)c1`, with 24.1 µM (active).
Regarding `CN1CCN(CCCN2c3ccccc3Sc3ccc(C(F)(F)F)cc32)CC1`, the “activity change, negative = inhibition” value is 17.2% (inactive).
For `O=C(C1CC1)N1CC[C@@H](Cn2c(-c3ccc(-c4ccc5occc5c4)cc3)nc3cnccc32)C1`, the Potency is 24.1 µM (active).
Take `Cc1cc(SCc2sc(-c3ccc(C(F)(F)F)cc3)nc2C)ccc1OCC(=O)O`: the Potency is 19.7 µM (active).
As for `Cc1[nH]c(=O)c(C#N)cc1-c1ccncc1`, the “activity change, negative = inhibition” value was -12.3% (inactive).
For the compound `O=c1n(CCCN2CCN(c3cccc(Cl)c3)CC2)nc2ccccn12`, the Potency was 24.1 µM (active).
